The record followed here is paper PMC7862700, “An all-to-all approach to the identification of sequence-specific readers for epigenetic DNA modifications on cytosine”.

Assay in all cases: DAPPL (digital affinity profiling via proximity ligation, sequencing); 10 mM Tris-HCl pH 7.5, 50 mM NaCl, 1 mM DTT, 4% glycerol, room temperature, 30 min; GST-TFs on glutathione beads, 16-mer random dsDNA library, 0.1% formaldehyde crosslink after washing; high values mean tight binding
Common to all, as to settings: protein: recombinant; tags: N-terminal GST; dsDNA, one strand shown

One experiment deals with T1, SPIC (Homo sapiens, UniProt Q8N5J4 1-248).
T1 sequence: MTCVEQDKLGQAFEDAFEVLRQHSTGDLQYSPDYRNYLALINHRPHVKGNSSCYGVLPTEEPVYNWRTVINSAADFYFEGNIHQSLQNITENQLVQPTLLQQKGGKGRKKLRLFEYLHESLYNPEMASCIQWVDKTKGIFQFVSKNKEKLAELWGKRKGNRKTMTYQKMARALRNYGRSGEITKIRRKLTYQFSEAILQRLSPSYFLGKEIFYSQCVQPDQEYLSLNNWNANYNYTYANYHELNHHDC
Summed up: (§1)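 Binding signal is defined as a hexamer's read frequency for one factor over its frequency for the tag-only sample. To obtain reads, GST-fused human transcription factors were expressed in yeast, captured on glutathione beads, barcoded with DNA and pooled with that sample. Pools met 200 nmole of a 16-mer random double-stranded DNA library in Tris/NaCl/DTT/glycerol buffer for 30 min at room temperature before washing, 0.1% formaldehyde crosslinking, proximity ligation (BsaI/T4 ligase, 1 h, 37 °C), PCR and Illumina NextSeq500 sequencing.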

In another experiment the target is ELF4 (Homo sapiens, UniProt Q99607 1-663). A digest of the protocol: as §1
For another experiment, the target named is T2, ELF3 (Homo sapiens, UniProt P78545 1-371).
T2 sequence: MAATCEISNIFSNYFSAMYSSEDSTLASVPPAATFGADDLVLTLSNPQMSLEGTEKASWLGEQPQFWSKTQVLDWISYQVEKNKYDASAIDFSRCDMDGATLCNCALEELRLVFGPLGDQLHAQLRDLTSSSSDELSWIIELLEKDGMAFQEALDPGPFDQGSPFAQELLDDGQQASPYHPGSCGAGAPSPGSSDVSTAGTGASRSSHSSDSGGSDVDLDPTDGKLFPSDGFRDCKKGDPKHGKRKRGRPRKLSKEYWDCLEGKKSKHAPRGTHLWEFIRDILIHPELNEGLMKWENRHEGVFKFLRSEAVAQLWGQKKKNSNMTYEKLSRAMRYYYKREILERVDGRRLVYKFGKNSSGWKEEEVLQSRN
Summed up:
as §1

Another experiment has as its target CRX (Homo sapiens, UniProt O43186 1-299). A digest of the protocol: as §1
In the next experiment the target is ETV1 (Homo sapiens, UniProt P50549 1-477). Summed up:
as §1

For a further experiment, the target named is T3, GABPA (Homo sapiens, UniProt Q06546 1-454).
T3 sequence: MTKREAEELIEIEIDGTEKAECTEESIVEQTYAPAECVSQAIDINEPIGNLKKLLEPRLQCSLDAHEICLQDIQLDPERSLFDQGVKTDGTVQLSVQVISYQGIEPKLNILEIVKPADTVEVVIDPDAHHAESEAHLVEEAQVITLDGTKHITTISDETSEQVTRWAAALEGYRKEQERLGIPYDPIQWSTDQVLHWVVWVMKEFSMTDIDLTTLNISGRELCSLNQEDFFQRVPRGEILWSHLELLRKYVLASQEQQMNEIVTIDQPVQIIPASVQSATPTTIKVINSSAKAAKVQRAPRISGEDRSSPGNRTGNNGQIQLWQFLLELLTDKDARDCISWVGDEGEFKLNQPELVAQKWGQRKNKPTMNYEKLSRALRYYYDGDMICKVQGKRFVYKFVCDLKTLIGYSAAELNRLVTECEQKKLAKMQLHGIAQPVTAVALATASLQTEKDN
Summed up:
as §1

The next experiment concerns the target T4, ERG (Homo sapiens, UniProt P11308 1-479).
T4 sequence: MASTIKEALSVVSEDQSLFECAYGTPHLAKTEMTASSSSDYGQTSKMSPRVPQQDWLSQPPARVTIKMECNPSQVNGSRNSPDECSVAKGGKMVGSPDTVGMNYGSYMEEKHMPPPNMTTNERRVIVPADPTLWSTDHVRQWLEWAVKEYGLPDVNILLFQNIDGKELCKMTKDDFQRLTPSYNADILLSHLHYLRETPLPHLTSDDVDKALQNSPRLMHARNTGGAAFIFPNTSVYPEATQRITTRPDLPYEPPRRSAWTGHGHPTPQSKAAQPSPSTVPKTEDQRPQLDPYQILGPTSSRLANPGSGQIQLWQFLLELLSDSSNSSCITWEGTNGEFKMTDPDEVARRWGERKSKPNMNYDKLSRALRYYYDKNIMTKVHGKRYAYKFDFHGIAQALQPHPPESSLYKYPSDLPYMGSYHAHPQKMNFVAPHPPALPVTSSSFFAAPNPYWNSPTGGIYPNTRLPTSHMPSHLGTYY
A digest of the protocol:
as §1

Another experiment deals with T5, EHF (Homo sapiens, UniProt Q9NZC4 1-300).
T5 sequence: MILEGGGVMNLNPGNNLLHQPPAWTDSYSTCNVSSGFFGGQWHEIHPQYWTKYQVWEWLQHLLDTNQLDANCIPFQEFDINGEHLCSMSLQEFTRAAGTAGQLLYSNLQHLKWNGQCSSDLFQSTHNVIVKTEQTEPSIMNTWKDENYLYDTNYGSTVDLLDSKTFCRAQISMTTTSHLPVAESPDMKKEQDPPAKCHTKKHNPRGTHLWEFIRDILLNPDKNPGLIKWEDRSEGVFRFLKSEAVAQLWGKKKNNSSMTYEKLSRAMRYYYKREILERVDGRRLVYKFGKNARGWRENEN
Summed up: as §1

The target of the next experiment is SPIB (Homo sapiens, UniProt Q01892 1-262). A digest of the protocol:
as §1

For a further experiment, the target named is T6, ELK3 (Homo sapiens, UniProt P41970 1-407).
T6 sequence: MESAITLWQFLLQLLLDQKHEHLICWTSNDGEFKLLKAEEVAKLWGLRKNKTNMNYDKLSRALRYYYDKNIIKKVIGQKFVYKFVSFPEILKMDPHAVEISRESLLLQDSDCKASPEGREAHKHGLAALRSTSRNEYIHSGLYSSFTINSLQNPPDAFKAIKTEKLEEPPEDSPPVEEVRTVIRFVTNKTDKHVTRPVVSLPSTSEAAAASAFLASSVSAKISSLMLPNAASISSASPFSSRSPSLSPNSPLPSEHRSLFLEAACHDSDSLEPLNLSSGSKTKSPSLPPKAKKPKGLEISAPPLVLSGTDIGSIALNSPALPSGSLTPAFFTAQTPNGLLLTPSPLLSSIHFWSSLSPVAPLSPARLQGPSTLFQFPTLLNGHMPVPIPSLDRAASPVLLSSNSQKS
A digest of the protocol:
as §1

For another experiment, the target named is T7, ELK4 (Homo sapiens, UniProt P28324-2 1-405).
T7 sequence: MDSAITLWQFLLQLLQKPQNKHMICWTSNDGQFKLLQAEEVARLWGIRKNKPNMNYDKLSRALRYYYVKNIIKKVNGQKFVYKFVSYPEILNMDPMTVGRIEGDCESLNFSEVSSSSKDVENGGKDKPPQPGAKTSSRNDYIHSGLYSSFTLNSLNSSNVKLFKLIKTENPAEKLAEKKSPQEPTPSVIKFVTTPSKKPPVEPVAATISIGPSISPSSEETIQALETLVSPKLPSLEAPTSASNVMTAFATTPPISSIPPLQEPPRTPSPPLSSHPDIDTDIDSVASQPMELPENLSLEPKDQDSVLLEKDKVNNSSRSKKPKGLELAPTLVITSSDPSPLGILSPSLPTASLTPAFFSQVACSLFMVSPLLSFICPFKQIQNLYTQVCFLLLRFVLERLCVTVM
A digest of the protocol: as §1

A further experiment addresses T8, ERF (Homo sapiens, UniProt P50548 1-548).
T8 sequence: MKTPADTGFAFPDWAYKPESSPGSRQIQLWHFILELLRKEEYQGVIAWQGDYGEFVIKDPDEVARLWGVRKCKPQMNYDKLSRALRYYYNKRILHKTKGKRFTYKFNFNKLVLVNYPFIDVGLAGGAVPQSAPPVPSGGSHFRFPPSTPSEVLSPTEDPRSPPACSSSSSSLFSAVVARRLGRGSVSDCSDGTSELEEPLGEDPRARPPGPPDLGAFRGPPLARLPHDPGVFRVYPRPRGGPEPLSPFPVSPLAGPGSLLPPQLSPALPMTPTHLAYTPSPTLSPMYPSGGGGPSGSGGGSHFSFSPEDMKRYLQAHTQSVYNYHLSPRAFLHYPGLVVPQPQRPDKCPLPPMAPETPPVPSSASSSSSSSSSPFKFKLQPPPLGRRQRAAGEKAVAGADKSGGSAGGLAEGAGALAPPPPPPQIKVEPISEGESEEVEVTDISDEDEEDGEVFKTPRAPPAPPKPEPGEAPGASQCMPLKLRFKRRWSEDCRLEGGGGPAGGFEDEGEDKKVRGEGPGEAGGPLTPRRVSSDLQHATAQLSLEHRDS
A digest of the protocol:
as §1

The target of the next experiment is T9, ETV3L (Homo sapiens, UniProt Q6ZN32 1-361).
T9 sequence: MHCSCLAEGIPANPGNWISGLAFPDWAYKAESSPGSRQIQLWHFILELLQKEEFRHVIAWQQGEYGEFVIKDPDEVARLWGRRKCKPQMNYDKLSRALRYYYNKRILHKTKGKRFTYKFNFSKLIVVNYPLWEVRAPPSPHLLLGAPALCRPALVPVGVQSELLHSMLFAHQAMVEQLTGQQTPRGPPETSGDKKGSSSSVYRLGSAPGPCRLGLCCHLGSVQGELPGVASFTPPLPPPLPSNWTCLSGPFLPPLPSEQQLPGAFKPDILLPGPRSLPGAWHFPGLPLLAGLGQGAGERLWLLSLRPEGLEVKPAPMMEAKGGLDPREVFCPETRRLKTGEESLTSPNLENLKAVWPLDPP
A digest of the protocol: as §1

For a further experiment, the target named is T10, ETS2 (Homo sapiens, UniProt P15036 1-469).
T10 sequence: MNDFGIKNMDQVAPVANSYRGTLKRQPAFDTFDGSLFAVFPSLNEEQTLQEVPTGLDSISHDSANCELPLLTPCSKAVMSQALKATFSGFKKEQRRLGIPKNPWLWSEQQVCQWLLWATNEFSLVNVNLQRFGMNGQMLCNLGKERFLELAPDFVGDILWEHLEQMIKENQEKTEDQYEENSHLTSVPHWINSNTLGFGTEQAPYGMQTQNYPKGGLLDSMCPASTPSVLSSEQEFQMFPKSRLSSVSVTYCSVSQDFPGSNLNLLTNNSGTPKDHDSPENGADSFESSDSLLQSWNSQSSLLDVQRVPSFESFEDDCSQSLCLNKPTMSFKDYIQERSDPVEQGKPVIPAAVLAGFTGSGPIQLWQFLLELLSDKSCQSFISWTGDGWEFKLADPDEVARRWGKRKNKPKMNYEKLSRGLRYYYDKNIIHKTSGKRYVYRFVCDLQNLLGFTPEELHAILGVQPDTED
Summed up:
as §1

The next experiment concerns the target T11, ETV7 (Homo sapiens, UniProt Q9Y603 1-341).
T11 sequence: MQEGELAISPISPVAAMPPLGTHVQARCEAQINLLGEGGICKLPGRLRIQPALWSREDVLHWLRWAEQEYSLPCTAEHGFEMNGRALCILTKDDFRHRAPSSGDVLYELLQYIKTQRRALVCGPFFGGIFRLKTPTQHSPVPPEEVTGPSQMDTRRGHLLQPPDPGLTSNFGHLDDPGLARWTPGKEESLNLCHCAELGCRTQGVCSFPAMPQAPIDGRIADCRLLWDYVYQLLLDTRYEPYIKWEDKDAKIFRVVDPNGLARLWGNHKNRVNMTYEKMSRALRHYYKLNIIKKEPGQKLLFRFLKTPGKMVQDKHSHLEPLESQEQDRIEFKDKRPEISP
Summed up:
as §1

Another experiment addresses T12, ETV3 (Homo sapiens, UniProt P41162-2 1-143).
T12 sequence: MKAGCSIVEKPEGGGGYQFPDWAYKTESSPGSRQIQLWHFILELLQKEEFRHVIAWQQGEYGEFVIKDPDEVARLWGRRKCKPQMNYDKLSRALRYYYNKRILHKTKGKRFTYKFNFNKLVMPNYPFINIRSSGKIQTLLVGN
Summed up:
as §1

The target in another experiment is ETV6 (Homo sapiens, UniProt P41212 1-452). Summed up:
as §1

Chain of ELF4 (Q99607 whole entry): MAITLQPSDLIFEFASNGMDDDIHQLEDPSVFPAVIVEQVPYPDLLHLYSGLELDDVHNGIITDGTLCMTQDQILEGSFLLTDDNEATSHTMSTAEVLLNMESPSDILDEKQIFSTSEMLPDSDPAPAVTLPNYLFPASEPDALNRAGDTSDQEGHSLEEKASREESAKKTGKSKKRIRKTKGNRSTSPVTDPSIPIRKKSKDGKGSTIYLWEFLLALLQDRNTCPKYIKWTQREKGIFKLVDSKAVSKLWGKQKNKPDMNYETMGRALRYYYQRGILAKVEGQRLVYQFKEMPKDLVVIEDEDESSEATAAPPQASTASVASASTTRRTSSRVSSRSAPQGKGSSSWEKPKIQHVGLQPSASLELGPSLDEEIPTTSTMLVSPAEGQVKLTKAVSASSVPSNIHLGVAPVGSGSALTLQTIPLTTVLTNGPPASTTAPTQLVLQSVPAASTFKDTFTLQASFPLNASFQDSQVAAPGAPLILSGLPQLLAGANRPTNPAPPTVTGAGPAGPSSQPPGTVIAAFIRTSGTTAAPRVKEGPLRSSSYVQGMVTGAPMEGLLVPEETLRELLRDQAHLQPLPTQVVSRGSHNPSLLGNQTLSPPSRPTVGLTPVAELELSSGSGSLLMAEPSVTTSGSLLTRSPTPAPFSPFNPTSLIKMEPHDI
Chain of ETV1 (P50549 whole entry): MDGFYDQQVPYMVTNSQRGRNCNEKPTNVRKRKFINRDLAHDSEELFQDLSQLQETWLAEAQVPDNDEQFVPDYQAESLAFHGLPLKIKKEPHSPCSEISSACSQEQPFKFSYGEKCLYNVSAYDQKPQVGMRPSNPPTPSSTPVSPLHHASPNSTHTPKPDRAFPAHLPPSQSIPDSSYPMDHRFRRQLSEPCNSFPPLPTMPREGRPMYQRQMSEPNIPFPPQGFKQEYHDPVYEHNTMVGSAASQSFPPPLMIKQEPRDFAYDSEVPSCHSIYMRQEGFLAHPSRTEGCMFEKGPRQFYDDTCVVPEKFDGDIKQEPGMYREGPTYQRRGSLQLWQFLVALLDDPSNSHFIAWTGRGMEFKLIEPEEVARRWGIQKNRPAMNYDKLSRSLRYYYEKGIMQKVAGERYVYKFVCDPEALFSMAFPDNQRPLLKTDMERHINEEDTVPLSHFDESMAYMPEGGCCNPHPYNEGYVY
Chain of SPIB (Q01892 whole entry): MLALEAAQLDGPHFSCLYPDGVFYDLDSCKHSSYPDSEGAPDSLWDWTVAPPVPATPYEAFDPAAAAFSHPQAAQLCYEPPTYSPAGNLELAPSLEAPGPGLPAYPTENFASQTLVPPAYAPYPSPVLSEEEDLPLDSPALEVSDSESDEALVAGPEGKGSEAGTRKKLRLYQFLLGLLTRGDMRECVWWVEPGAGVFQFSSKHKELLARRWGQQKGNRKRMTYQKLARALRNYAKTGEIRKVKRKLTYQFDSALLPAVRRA
Chain of CRX (O43186 whole entry): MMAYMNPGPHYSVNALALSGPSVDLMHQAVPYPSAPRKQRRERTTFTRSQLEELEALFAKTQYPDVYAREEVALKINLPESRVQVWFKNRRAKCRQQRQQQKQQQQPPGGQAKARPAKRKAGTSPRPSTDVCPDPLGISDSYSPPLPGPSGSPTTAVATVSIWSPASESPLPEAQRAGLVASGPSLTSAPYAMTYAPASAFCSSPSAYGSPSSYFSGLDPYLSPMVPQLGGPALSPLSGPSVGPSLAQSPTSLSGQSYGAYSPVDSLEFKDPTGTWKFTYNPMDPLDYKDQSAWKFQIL
Chain of ETV6 (P41212 whole entry): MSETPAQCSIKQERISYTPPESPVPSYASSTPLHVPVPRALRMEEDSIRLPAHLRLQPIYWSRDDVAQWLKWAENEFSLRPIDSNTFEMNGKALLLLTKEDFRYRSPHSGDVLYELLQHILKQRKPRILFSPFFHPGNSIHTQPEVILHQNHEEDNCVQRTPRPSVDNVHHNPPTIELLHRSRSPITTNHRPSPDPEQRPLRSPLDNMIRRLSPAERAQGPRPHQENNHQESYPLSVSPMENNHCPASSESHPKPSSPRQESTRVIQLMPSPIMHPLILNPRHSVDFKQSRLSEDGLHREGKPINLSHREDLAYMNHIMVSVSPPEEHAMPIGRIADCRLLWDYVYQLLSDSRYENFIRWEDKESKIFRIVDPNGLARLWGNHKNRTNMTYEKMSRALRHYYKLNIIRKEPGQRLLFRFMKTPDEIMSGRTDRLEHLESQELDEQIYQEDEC

For the sequence CTAAGG, the binding signal was 1.06 fold enrichment (6-mer frequency, TF over GST control) with SPIC; 1.02 fold enrichment (6-mer frequency, TF over GST control) with ELF4; 1.02 fold enrichment (6-mer frequency, TF over GST control) with ELF3; 1.12 fold enrichment (6-mer frequency, TF over GST control) with CRX; 1.01 fold enrichment (6-mer frequency, TF over GST control) in the experiment with ETV1.
Take CATATG: the binding signal is 1.09 fold enrichment (6-mer frequency, TF over GST control) with GABPA; 1.07 fold enrichment (6-mer frequency, TF over GST control) with ERG; 1.01 fold enrichment (6-mer frequency, TF over GST control) with EHF; 1.04 fold enrichment (6-mer frequency, TF over GST control) with SPIB; 1.04 fold enrichment (6-mer frequency, TF over GST control) with ELK3; 1.01 fold enrichment (6-mer frequency, TF over GST control) with SPIC. In addition, the binding signal with ELF4 was 1.04 fold enrichment (6-mer frequency, TF over GST control); with ELK4 it was 1.11 fold enrichment (6-mer frequency, TF over GST control); with ERF it was 1.06 fold enrichment (6-mer frequency, TF over GST control); in the experiment with ETV3L, 1.06 fold enrichment (6-mer frequency, TF over GST control); with ETS2, 1.04 fold enrichment (6-mer frequency, TF over GST control); with ETV7 it was 1.14 fold enrichment (6-mer frequency, TF over GST control). The binding signal is 1.02 fold enrichment (6-mer frequency, TF over GST control) with ETV3 and 1.03 fold enrichment (6-mer frequency, TF over GST control) in the experiment with ETV6.
For GACTCG, in the experiment with SPIC, the binding signal is 1.02 fold enrichment (6-mer frequency, TF over GST control).
The same measure, in the same setting: the value for GGCACC was 1.03 fold enrichment (6-mer frequency, TF over GST control).
Same read-out and setting: the value for GATAGT was 1.01 fold enrichment (6-mer frequency, TF over GST control).
